According to the supplement of paper PMC9262897, “Low-cost anti-mycobacterial drug discovery using engineered E. coli” (Nature Communications, 2022):
Counter-ions that a name gives are not always drawn. ± gives the standard deviation of the averaged measurements.

Tests used:
Experiment in all cases: growth (OD600 after 10 h); higher = more growth (less inhibition)
[1] = system: E. coli TESEC Alr+ wild-type control; conditions: compound 0.1 mM; raw OD600 reference: median of DMSO wells 0.241, cell-free background 0.041
Experimental: (§1)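 TESEC Mtb Alr E. coli, or the Alr+ wild-type control, in 384-well plates with Prestwick library compounds at 0.1 mM and 1% DMSO, across arabinose induction levels of 1E3 to 1E7 nM. Growth is read as OD600 after 10 h at 37 °C in triplicate biological replicates.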

E. coli TESEC Mtb Alr [2] = conditions: compound 0.1 mM
Experimental: as §1

E. coli TESEC Mtb Asd = conditions: compound 0.1 mM
Experimental: (§2)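 TESEC E. coli strains in which the native enzyme is deleted and replaced by arabinose-inducible Mtb Asd, DapB, CysH or TrpD, each grown in its selective medium. Strains were screened against the Prestwick library at 0.1 mM and 1% DMSO in 384-well format at low and high arabinose induction. Growth is read as OD600 after 10 h in triplicate.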

E. coli TESEC Mtb DapB = conditions: compound 0.1 mM
Experimental: as §2

[3] = system: E. coli TESEC Alr+ wild-type control; conditions: compound 0.1 mM; raw OD600 reference: median of DMSO wells 0.49, cell-free background 0.052
Experimental: (§3)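 TESEC Mtb Alr E. coli (ΔaraC ΔtolC ΔentC Δalr ΔdadX, arabinose-inducible Mtb Alr) or the Alr+ wild-type control strain, grown in defined M9-fructose medium without D-alanine in 96-well plates with Prestwick library compounds at 0.1 mM and 1% DMSO. Low Alr induction is 0.1 µM arabinose and high induction is 10 mM arabinose.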

E. coli TESEC Mtb Alr [4] = conditions: compound 0.1 mM; remark: listed apart in the source
Experimental: as §3

[5] = arabinose 1000 nM, raw OD600 reference: median of DMSO wells 0.294, cell-free background 0.041
[6] = arabinose 10000 nM, raw OD600 reference: median of DMSO wells 0.264, cell-free background 0.041
[7] = arabinose 100000 nM, raw OD600 reference: median of DMSO wells 0.201, cell-free background 0.041
[8] = arabinose 1000000 nM, raw OD600 reference: median of DMSO wells 0.193, cell-free background 0.041
[9] = arabinose 10000000 nM, raw OD600 reference: median of DMSO wells 0.146, cell-free background 0.041
[10] = arabinose induction (level): High, raw OD600 reference: median of DMSO wells 0.331, cell-free background 0.041
[11] = arabinose induction (level): Low, raw OD600 reference: median of DMSO wells 0.417, cell-free background 0.041
[12] = arabinose induction (level): High, raw OD600 reference: median of DMSO wells […], cell-free background 0.041
[13] = arabinose induction (level): Low, raw OD600 reference: median of DMSO wells 0.227, cell-free background 0.041
[14] = arabinose 100 nM, raw OD600 reference: median of DMSO wells 0.413, cell-free background 0.052
[15] = arabinose 10000000 nM, raw OD600 reference: median of DMSO wells […], cell-free background 0.052

| SMILES | growth [1] | growth (E. coli TESEC Mtb Alr [2]; [5]) | growth (E. coli TESEC Mtb Alr [2]; [6]) | growth (E. coli TESEC Mtb Alr [2]; [7]) | growth (E. coli TESEC Mtb Alr [2]; [8]) | growth (E. coli TESEC Mtb Alr [2]; [9]) | growth (E. coli TESEC Mtb Asd; [10]) | growth (E. coli TESEC Mtb Asd; [11]) | growth (E. coli TESEC Mtb DapB; [12]) | growth (E. coli TESEC Mtb DapB; [13]) | growth [3] | growth (E. coli TESEC Mtb Alr [4]; [14]) | growth (E. coli TESEC Mtb Alr [4]; [15]) |
| --- | --- | --- | --- | --- | --- | --- | --- | --- | --- | --- | --- | --- | --- |
| CN(C)[C@@H]1C(=O)C(C(N)=O)=C(O)[C@@]2(O)C(=O)C3=C(O)c4c(O)ccc(Cl)c4[C@@H](O)[C@H]3C[C@@H]12 [Demeclocycline hydrochloride] | 0.0424 ± 0.00081 | 0.0502 ± 0.0039 | 0.0459 ± 0.0013 | 0.0479 ± 0.0019 | 0.0435 ± 0.00079 | 0.0452 ± 0.0007 | 0.0573 ± 0.0014 | 0.0773 ± 0.029 | 0.0577 ± 0.0035 | 0.0559 ± 0.002 | 0.05087 ± 0.00038 | 0.0561 ± 0.0037 | 0.05407 ± 0.00042 |
| c1ccc(CNc2ncnc3nc[nH]c23)cc1 [Aminopurine, 6-benzyl] | 0.208 ± 0.0066 | 0.243 ± 0.0086 | 0.262 ± 0.006 | 0.19 ± 0.014 | 0.166 ± 0.0054 | 0.149 ± 0.013 | 0.279 ± 0.014 | 0.339 ± 0.072 | 0.169 ± 0.0055 | 0.197 ± 0.022 | 0.509 ± 0.077 | 0.416 ± 0.0048 | 0.361 ± 0.0061 |
| COc1cc(N)c(Cl)cc1C(=O)NC1CCN(CCCOc2ccc(F)cc2)CC1OC (centres undefined) [Cisapride] | 0.2147 ± 0.0012 | 0.2892 ± 0.0012 | 0.2613 ± 0.0016 | 0.201 ± 0.03 | 0.155 ± 0.0047 | 0.148 ± 0.0037 | 0.222 ± 0.017 | 0.357 ± 0.041 | 0.171 ± 0.003 | 0.186 ± 0.0052 | 0.552 ± 0.1 | 0.41 ± 0.011 | 0.458 ± 0.038 |
| COC(c1ccccc1)(c1ccccc1)[C@H](Oc1nc(C)cc(C)n1)C(=O)O [Ambrisentan] | 0.217 ± 0.0053 | 0.28 ± 0.0015 | 0.285 ± 0.0062 | 0.177 ± 0.024 | 0.224 ± 0.0037 | 0.13 ± 0.0029 | 0.284 ± 0.072 | 0.315 ± 0.053 | 0.191 ± 0.016 | 0.234 ± 0.021 | 0.535 ± 0.022 | 0.41 ± 0.008 | 0.354 ± 0.015 |
| O=C(O)[C@H]1/C(=C/CO)O[C@@H]2CC(=O)N21 [Clavulanate potassium salt] | 0.155 ± 0.0016 | 0.0502 ± 0.0035 | 0.0477 ± 0.0036 | 0.0582 ± 0.0016 | 0.195 ± 0.0057 | 0.0991 ± 0.0015 | 0.535 ± 0.033 | 0.387 ± 0.062 | 0.182 ± 0.0081 | 0.164 ± 0.012 | 0.04737 ± 0.00042 | 0.0839 ± 0.04 | 0.101 ± 0.017 |
| CCN(CC)CCNC(=O)c1ccc(N)cc1 [Procainamide hydrochloride] | 0.239 ± 0.0037 | 0.306 ± 0.019 | 0.2558 ± 0.0023 | 0.209 ± 0.043 | 0.192 ± 0.002 | 0.141 ± 0.0042 | 0.341 ± 0.0095 | 0.42 ± 0.039 | 0.192 ± 0.015 | 0.201 ± 0.0082 | 0.634 ± 0.046 | 0.408 ± 0.01 | 0.364 ± 0.0095 |
| NC(=O)c1cc[n+](CC2=C(C(=O)[O-])N3C(=O)[C@@H](NC(=O)[C@@H](c4ccccc4)S(=O)(=O)O)[C@H]3SC2)cc1 [Cefsulodin sodium salt] | 0.257 ± 0.0041 | 0.309 ± 0.014 | 0.235 ± 0.007 | 0.228 ± 0.006 | 0.2032 ± 0.0015 | 0.145 ± 0.0069 | 0.33 ± 0.084 | 0.423 ± 0.028 | 0.211 ± 0.013 | 0.245 ± 0.015 | 0.636 ± 0.015 | 0.366 ± 0.012 | 0.356 ± 0.014 |
| O=C(CCCN1CCN(c2ccccn2)CC1)c1ccc(F)cc1 [Azaperone] | 0.192 ± 0.0058 | 0.2624 ± 0.0023 | 0.294 ± 0.0053 | 0.164 ± 0.013 | 0.177 ± 0.0089 | 0.146 ± 0.0043 | 0.217 ± 0.017 | 0.326 ± 0.029 | 0.194 ± 0.0048 | 0.264 ± 0.05 | 0.395 ± 0.0085 | 0.423 ± 0.0076 | 0.304 ± 0.01 |
| O=C(O)CCC(=O)Nc1ccc(S(=O)(=O)Nc2nccs2)cc1 [Succinylsulfathiazole] | 0.257 ± 0.0064 | 0.328 ± 0.017 | 0.264 ± 0.0094 | 0.21 ± 0.018 | 0.18 ± 0.0018 | 0.157 ± 0.0071 | 0.447 ± 0.027 | 0.432 ± 0.04 | 0.196 ± 0.024 | 0.258 ± 0.028 | 0.455 ± 0.037 | 0.4084 ± 0.0019 | 0.317 ± 0.014 |
| NS(=O)(=O)c1cc2c(cc1Cl)NC(CC1CCCC1)NS2(=O)=O (centres undefined) [Cyclopenthiazide] | 0.236 ± 0.0074 | 0.278 ± 0.0078 | 0.2543 ± 0.0017 | 0.273 ± 0.013 | 0.191 ± 0.0034 | 0.143 ± 0.0052 | 0.377 ± 0.063 | 0.314 ± 0.053 | 0.212 ± 0.0077 | 0.214 ± 0.0079 | 0.513 ± 0.035 | 0.375 ± 0.011 | 0.356 ± 0.0061 |
| NNC(=O)c1ccncc1 [Isoniazid] | 0.242 ± 0.0073 | 0.288 ± 0.006 | 0.275 ± 0.0043 | 0.239 ± 0.052 | 0.186 ± 0.007 | 0.139 ± 0.0028 | 0.396 ± 0.028 | 0.429 ± 0.083 | 0.194 ± 0.0035 | 0.242 ± 0.052 | 0.458 ± 0.054 | 0.405 ± 0.0067 | 0.359 ± 0.022 |
| CCCCOc1cc(C(=O)NCCN(CC)CC)c2ccccc2n1 [Dibucaine] | 0.216 ± 0.016 | 0.281 ± 0.0065 | 0.26283 ± 0.00023 | 0.208 ± 0.0075 | 0.154 ± 0.0091 | 0.174 ± 0.0038 | 0.239 ± 0.058 | 0.3947 ± 0.0033 | 0.184 ± 0.016 | 0.25 ± 0.025 | 0.452 ± 0.017 | 0.415 ± 0.0019 | 0.321 ± 0.025 |
| CCOC(=O)[C@H](CCc1ccccc1)N[C@@H](C)C(=O)N1CCC[C@H]1C(=O)O [Enalapril maleate] | 0.247 ± 0.014 | 0.296 ± 0.017 | 0.25 ± 0.0032 | 0.231 ± 0.03 | 0.174 ± 0.0046 | 0.161 ± 0.009 | 0.322 ± 0.039 | 0.373 ± 0.067 | 0.188 ± 0.018 | 0.268 ± 0.029 | 0.499 ± 0.024 | 0.412 ± 0.011 | 0.355 ± 0.017 |
